± gives the standard deviation.
System: MILI (PIWIL2) piRISC loaded with L1MC piRNA (26 nt)
Experiment: pre-steady-state target cleavage rate (min^-1); guide: L1MC piRNA 5'p-UAACUAAAUACUAUGCAAGCUGUAGG; MIWI and MILI are mouse PIWI proteins and EfPiwi is from a freshwater sponge; tags in brackets are library labels; higher = faster piRNA-guided slicing of the target
Outline: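 Cleave-'n-Seq used a transcribed, DNA-blocked target RNA library at 0.1 nM and active affinity-purified piRISC with one synthetic guide at 1 nM, with or without 500 nM GTSF1 partner protein, in HEPES–potassium acetate buffer at 33 °C for 0–8 or 0–960 min. Uncleaved targets were sequenced and normalised to depth and to weakly complementary targets, and three trials were pooled with k3 capped at 0.0001 min^-1. The pre-steady-state cleavage rate was estimated by a burst-and-steady-state fit.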

[1] = auxiliary factor: 500 nM mouse GTSF1
[2] = auxiliary factor: none (no GTSF1)

Sequence	pre-steady-state target cleavage rate [1]	pre-steady-state target cleavage rate [2]
UCCUGCUACAGCUUGGAUUGUAUUUAGUUA	0.0899 ± 0.011	0.00506 ± 0.0023
UCCUGGAUGUGGUUGCAUAGUAUUUUGUUA	0.0586 ± 0.023	0.0039 ± 0.0037
UCCUGGUACAGCUUGGCAUAGUAUUUAGUUA	0.4 ± 0.093	0.00473 ± 0.0036
UCCUGGAUGUCCUUGCAUACAUUUUAGUUA	0.00731 ± 0.0047	0.00422 ± 0.0019
UCCUGGAUGUCCUUGGAUAGUAUAUAGUUA	0.165 ± 0.035	0.0038 ± 0.0025
UCCUGGAUGUCGUUGCAUAGUAAUUUAGUUA	0.0127 ± 0.0059	0.00447 ± 0.0029
UCCUGGAUCACGUUGCAUAGUAUUUAGUAA	0.18 ± 0.024	0.00365 ± 0.0029
UCCUGGAUGAGGUUGGAUAGUAUUUAGUUA	0.132 ± 0.021	0.00824 ± 0.0025
UCCUGGUACAGCUUGCAUAGUUAAUAGUUA	0.0312 ± 0.01	0.00424 ± 0.0026
UCCUGGAACAGCUAGCAUUGUAUUUAGUUA	0.164 ± 0.013	0.0074 ± 0.0021
UCCUGGAUGUCGAUGCAUAGUAUUAUAGUUA	0.123 ± 0.021	0.00538 ± 0.0026
UCCUGGAUCAGCUUGCUAAGUAUUUAGUUA	0.0871 ± 0.012	0.0065 ± 0.0021
UCCUGGAUGUCGUUGCAUAGUAUUUAGUUG [g2:g18:cont:t1G]	0.1 ± 0.016	0.00688 ± 0.003
UCCUGGAUGUGCUUGCUAGUAUUUAGUUA	0.00654 ± 0.0035	0.00432 ± 0.0028
UCCUGGAUGUCCUUGCAUAGUCAUUUAGUUA	0.00722 ± 0.0051	0.00338 ± 0.003
UCCUGCUACAGCUUGCAUACUAUUUAGUUA	0.0775 ± 0.012	0.0046 ± 0.0019
UCCUGGAUGAGGUUGCAUAGUAUUAAGUUA	0.0422 ± 0.018	0.00493 ± 0.0031
UCCUGGAACAGCAACCAUAGUAUUUAGUUA	0.152 ± 0.018	0.00431 ± 0.0018
UCCUGGAUGAGCUACCAUAGUAUUUAGUUA	0.101 ± 0.018	0.00301 ± 0.0025
UCCUGGAUGUGCUAGCUUAGUAUUUAGUUA	0.0596 ± 0.0098	0.00453 ± 0.0023
UCCUGGAUGAGCUUGCUAUGUAUUUAGUUA	0.00711 ± 0.0026	0.00524 ± 0.0027
UCCUGGUACAGCUUGCAUUGUAUAUAGUUA	0.087 ± 0.018	0.00415 ± 0.0033
UCCUGGAACAGCUUGCAUAGAUAUUUAGUUA	0.0184 ± 0.0071	0.00387 ± 0.0025
UCCUGGAUGAGCUUGCUAGUAUUUAGUUA	0.00709 ± 0.0035	0.00421 ± 0.0027
UCCUGGAUGUCGUUGCAUAGUAUUUAGUUU [g2:g18:cont:t1U]	0.128 ± 0.016	0.0134 ± 0.0037

Reference: the supplement of paper PMC10338343
